In the supplement of paper PMC4466140:

Experiments:
Assay in all cases: SPOT peptide array binding signal intensity (averaged, normalized) (arbitrary units (background-subtracted, floor 0; scale differs between SH3 domains)); higher = stronger binding of the SH3 domain to the peptide
AgAbp1 = target: AgAbp1
Summary of the method: (§1)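 SH3 domains from four yeast species were expressed as GST fusions in E. coli BL21(DE3) and purified on glutathione Sepharose. Each was incubated at 10 μg/ml overnight at 4°C in TBS-based blocking buffer on cellulose membranes bearing synthetic 15-mer peptides, in which serines replaced cysteines. Bound protein was detected with anti-GST antibody, an HRP anti-mouse secondary and luminol, then imaged and quantified with Genespotter. The binding signal is the normalized, background-subtracted spot intensity averaged over replicates, in arbitrary units that are not the same from one domain to another.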

AgBbc1 = target: AgBbc1
Summary of the method: as §1

AgBem1-D1 = target: AgBem1-D1
Summary of the method: as §1

AgBzz1-D1 = target: AgBzz1-D1
Summary of the method: as §1

AgBzz1-D2 = target: AgBzz1-D2
Summary of the method: as §1

AgCyk3 = target: AgCyk3
Summary of the method: as §1

AgFus1 = target: AgFus1
Summary of the method: as §1

AgHof1 = target: AgHof1
Summary of the method: as §1

AgHse1 = target: AgHse1
Summary of the method: as §1

AgLsb1 = target: AgLsb1
Summary of the method: as §1

AgLsb4 = target: AgLsb4
Summary of the method: as §1

AgMyo5 = target: AgMyo5
Summary of the method: as §1

AgNbp2 = target: AgNbp2
Summary of the method: as §1

AgRvs167 = target: AgRvs167
Summary of the method: as §1

AgSho1 = target: AgSho1
Summary of the method: as §1

AgSla1-D1-D2 = target: AgSla1-D1-D2
Summary of the method: as §1

AgSla1-D3 = target: AgSla1-D3
Summary of the method: as §1

CaAbp1-D1 = target: CaAbp1-D1
Summary of the method: as §1

CaAbp1-D2 = target: CaAbp1-D2
Summary of the method: as §1

CaBbc1 = target: CaBbc1
Summary of the method: as §1

CaBem1-D1 = target: CaBem1-D1
Summary of the method: as §1

CaBzz1-D1 = target: CaBzz1-D1
Summary of the method: as §1

CaBzz1-D2 = target: CaBzz1-D2
Summary of the method: as §1

CaCyk3 = target: CaCyk3
Summary of the method: as §1

CaFus1 = target: CaFus1
Summary of the method: as §1

CaHof1 = target: CaHof1
Summary of the method: as §1

CaHse1 = target: CaHse1
Summary of the method: as §1

CaLsb1 = target: CaLsb1
Summary of the method: as §1

CaLsb4 = target: CaLsb4
Summary of the method: as §1

CaMyo5 = target: CaMyo5
Summary of the method: as §1

CaNbp2 = target: CaNbp2
Summary of the method: as §1

CaRvs167 = target: CaRvs167
Summary of the method: as §1

CaRvs167-3 = target: CaRvs167-3
Summary of the method: as §1

CaSho1 = target: CaSho1
Summary of the method: as §1

CaSla1-D1-D2 = target: CaSla1-D1-D2
Summary of the method: as §1

CaSla1-D3 = target: CaSla1-D3
Summary of the method: as §1

ScAbp1 = target: ScAbp1
Summary of the method: as §1

ScBbc1 = target: ScBbc1
Summary of the method: as §1

ScBem1-D1 = target: ScBem1-D1
Summary of the method: as §1

ScBzz1-D1 = target: ScBzz1-D1
Summary of the method: as §1

ScBzz1-D2 = target: ScBzz1-D2
Summary of the method: as §1

ScCyk3 = target: ScCyk3
Summary of the method: as §1

ScFus1 = target: ScFus1
Summary of the method: as §1

ScHof1 = target: ScHof1
Summary of the method: as §1

ScHse1 = target: ScHse1
Summary of the method: as §1

ScLsb1 = target: ScLsb1
Summary of the method: as §1

ScLsb2 = target: ScLsb2
Summary of the method: as §1

ScLsb3 = target: ScLsb3
Summary of the method: as §1

ScLsb4 = target: ScLsb4
Summary of the method: as §1

ScMyo3 = target: ScMyo3
Summary of the method: as §1

ScMyo5 = target: ScMyo5
Summary of the method: as §1

ScNbp2 = target: ScNbp2
Summary of the method: as §1

ScPex13 = target: ScPex13
Summary of the method: as §1

ScRvs167 = target: ScRvs167
Summary of the method: as §1

ScSho1 = target: ScSho1
Summary of the method: as §1

ScSla1-D1-D2 = target: ScSla1-D1-D2
Summary of the method: as §1

ScSla1-D3 = target: ScSla1-D3
Summary of the method: as §1

SpAbp1-D1 = target: SpAbp1-D1
Summary of the method: as §1

SpBbc1 = target: SpBbc1
Summary of the method: as §1

SpBzz1-D1 = target: SpBzz1-D1
Summary of the method: as §1

SpBzz1-D2 = target: SpBzz1-D2
Summary of the method: as §1

SpCyk3 = target: SpCyk3
Summary of the method: as §1

SpHof1 = target: SpHof1
Summary of the method: as §1

SpHof1-2 = target: SpHof1-2
Summary of the method: as §1

SpHof1-3 = target: SpHof1-3
Summary of the method: as §1

SpHse1 = target: SpHse1
Summary of the method: as §1

SpLsb1 = target: SpLsb1
Summary of the method: as §1

SpLsb4 = target: SpLsb4
Summary of the method: as §1

SpMyo1 = target: SpMyo1
Summary of the method: as §1

SpNbp2 = target: SpNbp2
Summary of the method: as §1

SpPex13 = target: SpPex13
Summary of the method: as §1

SpRvs167 = target: SpRvs167
Summary of the method: as §1

SpSla1-D1-D2 = target: SpSla1-D1-D2
Summary of the method: as §1

SpSla1-D3 = target: SpSla1-D3
Summary of the method: as §1

## PAPPPPPRASRPTPN
AgAbp1
  SPOT peptide array binding signal intensity: 7.5
AgBbc1
  SPOT peptide array binding signal intensity: 438
AgBem1-D1
  SPOT peptide array binding signal intensity: 19.5
AgBzz1-D1
  SPOT peptide array binding signal intensity: 57
AgBzz1-D2
  SPOT peptide array binding signal intensity: 8
AgCyk3
  SPOT peptide array binding signal intensity: 1
AgFus1
  SPOT peptide array binding signal intensity: ≤ 0
AgHof1
  SPOT peptide array binding signal intensity: 0.5
AgHse1
  SPOT peptide array binding signal intensity: 1.5
AgLsb1
  SPOT peptide array binding signal intensity: 6.5
AgLsb4
  SPOT peptide array binding signal intensity: 185
AgMyo5
  SPOT peptide array binding signal intensity: ≤ 0
AgNbp2
  SPOT peptide array binding signal intensity: 111
AgRvs167
  SPOT peptide array binding signal intensity: 34.2
AgSho1
  SPOT peptide array binding signal intensity: ≤ 0
AgSla1-D1-D2
  SPOT peptide array binding signal intensity: 3.5
AgSla1-D3
  SPOT peptide array binding signal intensity: 2
CaAbp1-D1
  SPOT peptide array binding signal intensity: 24.5
CaAbp1-D2
  SPOT peptide array binding signal intensity: 3
CaBbc1
  SPOT peptide array binding signal intensity: 657
CaBem1-D1
  SPOT peptide array binding signal intensity: 21
CaBzz1-D1
  SPOT peptide array binding signal intensity: 934
CaBzz1-D2
  SPOT peptide array binding signal intensity: 162
CaCyk3
  SPOT peptide array binding signal intensity: 21
CaFus1
  SPOT peptide array binding signal intensity: 45.5
CaHof1
  SPOT peptide array binding signal intensity: 17.5
CaHse1
  SPOT peptide array binding signal intensity: 3.5
CaLsb1
  SPOT peptide array binding signal intensity: 0.5
CaLsb4
  SPOT peptide array binding signal intensity: 939
CaMyo5
  SPOT peptide array binding signal intensity: 1.5

## HVRRSILALPLGVLL
AgAbp1
  SPOT peptide array binding signal intensity: 8
AgBbc1
  SPOT peptide array binding signal intensity: 2.75
AgBem1-D1
  SPOT peptide array binding signal intensity: 39
AgBzz1-D1
  SPOT peptide array binding signal intensity: ≤ 0
AgBzz1-D2
  SPOT peptide array binding signal intensity: 2.5
AgCyk3
  SPOT peptide array binding signal intensity: 1
AgFus1
  SPOT peptide array binding signal intensity: 605
AgHof1
  SPOT peptide array binding signal intensity: 22.8
AgHse1
  SPOT peptide array binding signal intensity: 325
AgLsb1
  SPOT peptide array binding signal intensity: 61.5
AgLsb4
  SPOT peptide array binding signal intensity: 201
AgMyo5
  SPOT peptide array binding signal intensity: ≤ 0
AgNbp2
  SPOT peptide array binding signal intensity: 57
AgRvs167
  SPOT peptide array binding signal intensity: 0.5
AgSho1
  SPOT peptide array binding signal intensity: 64
AgSla1-D1-D2
  SPOT peptide array binding signal intensity: 6
AgSla1-D3
  SPOT peptide array binding signal intensity: 5
CaAbp1-D1
  SPOT peptide array binding signal intensity: 120
CaAbp1-D2
  SPOT peptide array binding signal intensity: 85
CaBbc1
  SPOT peptide array binding signal intensity: 10
CaBem1-D1
  SPOT peptide array binding signal intensity: 10
CaBzz1-D1
  SPOT peptide array binding signal intensity: 21
CaBzz1-D2
  SPOT peptide array binding signal intensity: 22
CaCyk3
  SPOT peptide array binding signal intensity: 3
CaFus1
  SPOT peptide array binding signal intensity: 2060
CaHof1
  SPOT peptide array binding signal intensity: ≤ 0
CaHse1
  SPOT peptide array binding signal intensity: 25
CaLsb1
  SPOT peptide array binding signal intensity: 0.25
CaLsb4
  SPOT peptide array binding signal intensity: 47
CaMyo5
  SPOT peptide array binding signal intensity: 5.25
CaNbp2
  SPOT peptide array binding signal intensity: 450
CaRvs167
  SPOT peptide array binding signal intensity: 16.8
CaRvs167-3
  SPOT peptide array binding signal intensity: 7.75
CaSho1
  SPOT peptide array binding signal intensity: 439
CaSla1-D1-D2
  SPOT peptide array binding signal intensity: ≤ 0
CaSla1-D3
  SPOT peptide array binding signal intensity: 25
ScAbp1
  SPOT peptide array binding signal intensity: 22
ScBbc1
  SPOT peptide array binding signal intensity: ≤ 0
ScBem1-D1
  SPOT peptide array binding signal intensity: 10
ScBzz1-D1
  SPOT peptide array binding signal intensity: 12.5
ScBzz1-D2
  SPOT peptide array binding signal intensity: 3.5
ScCyk3
  SPOT peptide array binding signal intensity: 56
ScFus1
  SPOT peptide array binding signal intensity: 522
ScHof1
  SPOT peptide array binding signal intensity: 1.5
ScHse1
  SPOT peptide array binding signal intensity: 772
ScLsb1
  SPOT peptide array binding signal intensity: 5.5
ScLsb2
  SPOT peptide array binding signal intensity: ≤ 0
ScLsb3
  SPOT peptide array binding signal intensity: 182
ScLsb4
  SPOT peptide array binding signal intensity: 15.5
ScMyo3
  SPOT peptide array binding signal intensity: ≤ 0
ScMyo5
  SPOT peptide array binding signal intensity: ≤ 0
ScNbp2
  SPOT peptide array binding signal intensity: 114
ScPex13
  SPOT peptide array binding signal intensity: ≤ 0
ScRvs167
  SPOT peptide array binding signal intensity: 22.2
ScSho1
  SPOT peptide array binding signal intensity: 1000
ScSla1-D1-D2
  SPOT peptide array binding signal intensity: 5
ScSla1-D3
  SPOT peptide array binding signal intensity: 2
SpAbp1-D1
  SPOT peptide array binding signal intensity: 124
SpBbc1
  SPOT peptide array binding signal intensity: 2
SpBzz1-D1
  SPOT peptide array binding signal intensity: 30
SpBzz1-D2
  SPOT peptide array binding signal intensity: ≤ 0
SpCyk3
  SPOT peptide array binding signal intensity: 3
SpHof1
  SPOT peptide array binding signal intensity: 49
SpHof1-2
  SPOT peptide array binding signal intensity: 8.5
SpHof1-3
  SPOT peptide array binding signal intensity: 180
SpHse1
  SPOT peptide array binding signal intensity: 508
SpLsb1
  SPOT peptide array binding signal intensity: 2
SpLsb4
  SPOT peptide array binding signal intensity: 73.5
SpMyo1
  SPOT peptide array binding signal intensity: 2.5
SpNbp2
  SPOT peptide array binding signal intensity: 194
SpPex13
  SPOT peptide array binding signal intensity: ≤ 0
SpRvs167
  SPOT peptide array binding signal intensity: 9.83
SpSla1-D1-D2
  SPOT peptide array binding signal intensity: 2
SpSla1-D3
  SPOT peptide array binding signal intensity: 1
